Screening results: PubChem BioAssay, National Center for Advancing Translational Sciences (NCATS)
Most compounds without a hit are left out; they make up all but 2.4% or so of the library.
D2 ag-1: human D2 receptor agonism in beta-arrestin assay | P14416 | DiscoveRx PathHunter D2 beta-arrestin, luminescence, 90 min; 100% = 57 uM dopamine signal | activation, % (no concentration beside the values) | 360,000 tested, 0.084% active; in the data active = activation above about 40%; inconclusive = between about 15% and that limit
Target sequence (P14416 whole entry, looked up): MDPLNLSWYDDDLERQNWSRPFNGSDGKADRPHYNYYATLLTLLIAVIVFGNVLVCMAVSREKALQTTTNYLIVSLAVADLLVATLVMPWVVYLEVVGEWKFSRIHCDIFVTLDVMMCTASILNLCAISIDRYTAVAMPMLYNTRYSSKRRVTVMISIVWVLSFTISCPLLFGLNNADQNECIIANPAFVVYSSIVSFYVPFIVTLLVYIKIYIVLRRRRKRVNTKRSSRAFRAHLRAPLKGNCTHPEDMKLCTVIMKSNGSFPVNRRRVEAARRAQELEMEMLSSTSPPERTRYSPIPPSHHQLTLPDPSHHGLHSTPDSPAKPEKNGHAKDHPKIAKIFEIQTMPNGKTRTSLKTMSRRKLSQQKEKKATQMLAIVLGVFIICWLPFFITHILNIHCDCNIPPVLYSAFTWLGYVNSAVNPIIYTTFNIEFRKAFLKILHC
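Agonist mode: compounds alone added to overnight-plated D2 PathHunter cells for 90 min at 37 C, with 57 uM final dopamine (EC100) defining full response. Beta-arrestin recruitment detected by chemiluminescent reagent, read after 1 h at ambient temperature.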
D2 antag: D2 dopamine receptor (human) antagonism | P14416 | HEK293 TREx D2 cells, calcium flux, dopamine EC80 | inhibition, % at 10 µM | 340,000 tested, 2% active | AID 485344; in the data active = inhibition above about 30%; inactive = below that, where a call was filed
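Dopamine at EC80 is the agonist stimulus; test compounds precede it by 180 s. Calcium flux read kinetically in a force-coupled, inducible HEK293 T-REx D2 cell line.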
D2 PAM-1: human D2 receptor positive allosteric modulation. P14416. DiscoveRx D2 beta-arrestin cells, luminescence, 90 min; 100% = 57 uM dopamine signal. potentiation, % (no concentration beside the values). 360,000 tested, 0.23% active; in the data active = potentiation above about 50%; inconclusive = mostly about 30% to 49%
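PathHunter beta-arrestin assay in DiscoveRx D2 cells. Compounds were added with an EC20 of dopamine (50 nM final) for 90 min at 37 deg C. Luminescence was read 1 h after detection reagent, with 57 uM dopamine as the EC100 control.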
D2 ag-2: agonists of human D2 dopamine receptor | P14416 | HEK293 T-REx D2 cells, calcium flux agonist mode | activation, % at 2 µM | 340,000 tested, 0.53% active | AID 485358;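 active = activation over 3 SD above normal in the single-dose calcium agonist read, cut at about 30% in these data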
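HEK293 Trex D2 cells, tetracycline-induced, o/n 30 C 5% CO2; no-wash Ca dye, RT 30–90 min; 10-cycle baseline, 23 nl cpd added, kinetic Ca read 180 s; agonist hits = positive Ca response.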
D2 PAM-2: D2 dopamine receptor (human) potentiation. HEK293 T-REx D2, calcium flux, EC20 dopamine potentiation. potentiation, % at 10 µM. 340,000 tested, 0.34% active. AID 485347;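 active = potentiation over 3 SD above the plate norm, cut at about 30% in these data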
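Potentiation of an EC20 dopamine calcium response is measured in a force-coupled, tetracycline-inducible Hek293 Trex D2 line. Compound-only kinetic reads over 180 s flag agonists before dopamine addition.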
A number is an active result; - = inactive; ? = inconclusive; . = no result shown; ! = a repeat was not active.

SMILES	D2 ag-1	D2 antag	D2 PAM-1	D2 ag-2	D2 PAM-2
COc1ccc(Cc2nn3c(Cn4nnc5ccccc54)nnc3s2)cc1	-	39	-	-	-
COc1ccc(C(=O)c2ccc(OC)c3cccc(O)c23)cc1OC	-	-	73	-	-
CCc1cccc(NC(=O)c2nc(-c3ccncc3)no2)c1	.	.	.	-	-
Cc1onc(-c2ccccc2Cl)c1C(=O)Nc1nnc(-c2cccc([N+](=O)[O-])c2)s1	-	.	-	.	.
Cn1c(N2CCOCC2)c(/C=N/OC(=O)c2ccc(F)cc2)c2ccccc21	?	-	141	-	-
CC1(C)CC(=O)N(CC(=O)NC2CCCC2)c2ccccc2S1(=O)=O	-	-	-	-	-
CC1CCc2sc(C(=O)NC3CCN(Cc4ccccc4)CC3)cc2C1 (stereo not drawn)	-	83	-	-	-
O=C(N/N=C/c1cccs1)c1c[nH]c2ccccc12	-	33	-	-	-
COc1ccc(NC(=O)c2nc3nc(C)cc(C(F)F)n3n2)cc1OC	-	-	-	-	-
COc1cc(OC)c(-c2c3cc(O)c(=O)cc-3oc3cc(O)c(O)cc23)cc1OC	-	-	-	148	-
COC(=O)Nc1nnc(Cc2ccccc2)s1	-	-	-	-	-
Cc1ccsc1C(=O)Nc1ccccc1N1CCOCC1	-	38	-	-	-
O=CNC1CCCc2c1[nH]c1ccc(Cl)cc21 (stereo not drawn)	-	-	77	-	-
CCCS(=O)(=O)N1CCC(n2c(C)nc3cccnc32)CC1	.	.	.	-	-
Nn1c(SCC(=O)N2CCCCCC2)nnc1-c1ccncc1	-	30	-	-	-
COc1ccccc1CNC(=O)CCC(=O)N1CC(C)Sc2ccccc21 (stereo not drawn)	-	32	-	-	-
CCOCN(C(=O)Cn1cnc2cc(C)c(C)cc21)c1c(C)cccc1CC	.	.	.	-	-
O=C(CN1C(=O)C2C3C=CC(C3)C2C1=O)N1CC(=O)N(CCc2ccccc2)C(=O)C1 (stereo not drawn)	-	-	-	-	-
O=C(Nc1cccc(-c2ccc(N3CCOCC3)nn2)c1)c1ccc(Cl)cc1	-	31	-	-	-
COc1cccc(OC)c1C(=O)N1CCN(Cc2ccc3c(c2)OCO3)CC1	-	-	-	-	-
Cc1cccc(-n2nc([N+](=O)[O-])c(=NCc3cccnc3)n2O)c1	?	-	68	-	-
CC(C)[C@@H](C(=O)OCC(=O)Nc1ccc2c(c1)OCO2)N1C(=O)c2ccccc2C1=O	-	46	-	-	-
Cn1c(=O)c(=O)n(C)c2cc([N+](=O)[O-])c([N+](=O)[O-])cc21	?	-	54.0	-	-
CSc1ccc(CCNC(=O)C(C)n2nc(C)c3sc4ccccc4c3c2=O)cc1 (stereo not drawn)	.	.	.	-	-
O=C(c1ccc2c(c1)[nH]c(=S)n1c3ccccc3nc21)N1CCN(c2ncccn2)CC1	-	-	-	-	-
SMILES	D2 ag-1	D2 antag	D2 PAM-1	D2 ag-2	D2 PAM-2
CCc1ccc(C(=O)c2cn(CC(=O)Nc3cc(F)ccc3F)c3nc(C)ccc3c2=O)cc1	.	.	.	-	-
CCc1nc2nc(C)cc(Nc3cc(C)ccc3C)n2n1	.	.	.	-	.
CCCN1CCN(C(=O)CCc2nnc3ccc(N4CCN(c5cccc(OC)c5)CC4)nn23)CC1	-	32	-	-	-
Cc1cccn2c(=O)c3cc(C(=O)N(Cc4ccccc4)C(C)C)sc3nc12	.	.	.	-	-
Cc1cc(S(=O)(=O)N2CC(=O)N(CCc3ccccc3)C(=O)C2)ccc1F	-	-	-	-	31
COc1ccc(CN2CCC(n3nccc3NC(=O)c3ccc4c(c3)OCO4)CC2)cc1C	-	45	-	-	-
N#CCSc1ncccc1-c1nc2ccccc2[nH]1	-	-	-	-	37
Cc1ccc(-c2nc(S(=O)(=O)c3ccc(F)cc3)c(SCC(=O)NCC3CCCO3)o2)cc1 (stereo not drawn)	-	-	-	-	36.3
OC(CNCc1ccccc1)Cn1ccc2ccccc21 (stereo not drawn)	-	-	-	-	-
CN(C)c1ccc(C(=O)N2CCCC(N3CCN(Cc4ccc5c(c4)OCO5)CC3)C2)cc1 (stereo not drawn)	-	32	-	-	-
Cc1ccc(S(=O)(=O)Nc2ccsc2C#N)cc1	-	-	-	-	-
Brc1cccc(C2Nc3cccc4cccc(c34)N2)c1	-	-	-	-	-
CCC(=O)N1CCc2cc(OC)c(OC)cc2C1COc1ccccc1OC (stereo not drawn)	-	-	-	-	38!
CCN(C(=O)C(C)N1C(=O)/C(=C/c2cccs2)SC1=S)C1CCS(=O)(=O)C1 (stereo not drawn)	-	-	-	-	-
COc1ccc(-c2c(C)nn3c(-c4ccccc4)cc(-c4ccccc4)nc23)cc1	.	.	.	-	-
COc1ccc(NC(=S)NC2CCN(Cc3ccccc3)CC2)cc1OC	-	-	-	-	-
O=C(NCc1cccc(CNC(=O)C(=O)NCC2CCCO2)c1)C(=O)NCC1CCCO1 (stereo not drawn)	-	30	-	-	-
CCCNc1nc2c(c(=O)[nH]c(=O)n2C)n1CCC(C)C	-	-	-	-	-
O=C(COn1nnc2ccc(S(=O)(=O)N3CCOCC3)cc21)NCc1cccc(Cl)c1	-	.	-	.	.
Cc1ccc(CNC(=O)c2ccc(CSCc3ccccc3Cl)o2)cc1	.	.	.	-	-
CCOC(=O)Cn1cnc2c(nnn2-c2cccc(OC)c2)c1=O	-	-	-	-	-
CC(C)CNC(=S)Nc1ccccc1F	-	-	-	-	34
COc1cc(NC(=O)c2ccccc2OCc2ccccc2)cc(OC)c1OC	-	-	55.6	-	-
CCOC(=O)c1cccc(NC(=O)c2cc(CN3CCOCC3)on2)c1	.	.	.	-	-
O=C(Nc1cccc(-n2cnnn2)c1)c1ccc(C(F)(F)F)cc1	-	57	-	-	-
Cc1ccc(S(=O)(=O)N2C[C@H]3N(C(=O)OC(C)C)N(C(=O)OC(C)C)C[C@H](OC(=O)NC4CCCC4)[C@@]3(O)C2)cc1	-	.	-	.	.
COCC(=O)N1CCC(Oc2ccc(C(=O)NCCc3ccncc3)cc2)CC1	-	-	-	-	-
Cc1cccc(C(=O)O/N=C(\N)c2ccc(Cl)cc2)c1	46	-	-	-	-
CCOc1cc(CN2CCN(c3cccc(C(F)(F)F)c3)CC2)ccc1OC	-	-	-	-	-
